Screen size: about 1,400 compounds; about 560 (40%) were called active.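 The calls were made as follows: active = mean inhibition over duplicate tests at 10 µM above 50%; inactive = the rest.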 So high a share suggests a set chosen from earlier hits. The list shows a part of the results.
Assay: ASC/caspase-1 reporter retest in S. cerevisiae at one dose, specificity check for NALP1 project (AID 488857)
Conditions: S. cerevisiae ASC/Caspase-1, beta-galactosidase luminescence, 24 h; at 10 µM; stronger effect = higher value

inhibition, inactive:
CC(C)C(C)NC(=O)COc1ccc(S(=O)(=O)N2CCOCC2)cc1[N+](=O)[O-] (configuration not stated) 12.2%
CSc1nnc(-c2cc3c(s2)-c2ccccc2CC3)o1 46.8%
CCOC(=O)N1CCC(=NNS(=O)(=O)c2cccc([N+](=O)[O-])c2)CC1 31.6%
O=C(Cn1nnc2ccccc21)OCC(=O)c1ccc(Cl)cc1 39.8%
COc1ccc(OCC(O)Cn2c(=N)n(Cc3ccccc3)c3ccccc32)cc1 (configuration not stated) 27.6%
CCn1cc(C(=O)O)c(=O)c2cc(F)c(N3CCNCC3)cc21 30.4%
O=C(CCN1C(=O)c2ccccc2C1=O)N1CCN(C2c3ccccc3-c3ccccc32)CC1 18.1%
Cc1ccc(/C=C/C(=O)NCc2ccc3c(c2)OCO3)o1 42.4%
CCCCCCOc1ccc(-c2ccc(C#N)cn2)cc1 37.6%
O=S(=O)(Nc1ccc(-n2cccc2)cc1)c1ccc(Cl)cc1Cl 37.6%
CC(C)(CN1CCN(Cc2ccccc2)CC1)NS(=O)(=O)c1ccc(Cl)cc1 41.8%
COc1cc(C(=O)CCN2CCC(c3ccccc3)C2)cc(OC)c1OC (configuration not stated) 44.2%
COc1ccccc1C(=O)Nc1nc2nc(-c3ccccc3)cc(=O)n2[nH]1 15.4%
O=C(Cc1ccc([N+](=O)[O-])cc1)c1ccc(O)cc1O 49.1%
CCC(C(=O)NCc1ccco1)N(C(=O)CNS(=O)(=O)c1ccccc1)c1ccc(OC)cc1 (configuration not stated) 32.8%
COc1cc2nc(Cl)nc(N3CCN(C)CC3)c2cc1OC 30%
COc1ccc(CCNC(=O)CN2CCC(C)CC2)cc1OC 28.1%
CC1CCCN(CCC(=O)c2ccc(Br)cc2)C1 (configuration not stated) 45.8%
O=C1c2ccccc2C(O)N1c1cccnc1 (configuration not stated) 23.4%
CC1(C)CC(=O)c2c(-c3cccs3)n[nH]c2C1 44.1%
COc1ccc(N2CCN(CCNC(=O)Nc3ccc(Cl)cc3)CC2)cc1 39.5%
O=C(Nc1nc2c(c(=O)[nH]1)CCCC2)C1CC1 31.5%
Cc1cc(C)c(S(=O)(=O)N(CC(=O)O)CC(=O)O)c(C)c1 46%
O=C(NNC(=O)c1ccc(-c2ccccc2)cc1)Nc1ccc(F)cc1F 42.6%
CCN1CCN(C(=O)N[C@@H](C(=O)N[C@@H]2C(=O)N3[C@@H]2SC(C)(C)[C@@H]3C(=O)O)c2ccccc2)C(=O)C1=O 39.1%
CC1CCN(CCOc2cccc(Br)c2)CC1 43.1%
CC(C)c1ccc(-c2c(C#N)c(N)nc3c2CCCCC3)cc1 23.8%
C#CCOc1c(Br)cc(/C=N/O)cc1OCC 17.9%
COc1ccc(S(=O)(=O)N(CC(=O)N2CCOCC2)Cc2ccccc2)cc1C 40.5%
COc1ccc(OC)c(N/C(=N/C(=S)Nc2ccccc2)Nc2nc(C)cc(C)n2)c1 34.1%
COc1cc(Cc2cnc(N)nc2N)cc(OC)c1OC 14.2%
CCCCNc1nc2ccccc2[nH]1 31.2%
CCOC(=O)/C=C/C(=O)Nc1nccs1 47.1%
CC1CN(C(=O)Nc2ccc3c(c2)OCO3)CC(C)O1 (configuration not stated) 27.1%
C=C(C)C1CC=C(C)/C(=N/NC(=O)c2ccoc2C)C1 (configuration not stated) 36.6%
COc1ccc(C)cc1NC(=O)c1ccc(CN2CCN(c3ccccc3)CC2)cc1 33.5%
CCn1c(C)[n+](CC(O)COCC2CC=CCC2)c2ccccc21 (configuration not stated) 41.3%
COCC(=O)OCC(=O)Nc1cc(C(C)(C)C)nn1-c1ccccc1 21.4%
Cc1nc2nc3c(cn2n1)C(=O)CCC3 23.6%
CC(C)Oc1ccc(Cc2cnc(N)nc2N)cc1 48%
CCN(CC)S(=O)(=O)c1cccc(C(=O)N[C@H](C(=O)O)C(C)C)c1 45.6%
O=C(O)Cn1nc(-c2ccccc2)oc1=O 20.1%
Cc1ccc2cc(CN(Cc3ccco3)C(=O)NC3CCCCC3)c(=O)[nH]c2c1C 42.8%
COc1cccc(NC(=O)Cn2cnc3sc(C)c(S(=O)(=O)N4CCCCC4)c3c2=O)c1 30.9%
Cc1ccc2c(c1)c1c3n2CCCNC3CCC1 (configuration not stated) 33%
COc1cc(OC)c(-c2nnc(-c3ccc(OC)c(OC)c3OC)o2)cc1OC 31%
CCN(CC)S(=O)(=O)c1cccc(C(=O)Oc2cccc(NC(=O)c3cccs3)c2)c1 35.9%
Cc1sc(-c2ccncc2)nc1OC(=O)c1ccccc1 36.9%
Cn1c(/C(C#N)=C/C2CC=CCC2)nc2ccccc21 (configuration not stated) 45.5%
O=C1CN(c2nnnn2-c2ccccc2)CCN1 40.9%
CCOC(=O)CSc1nnc(-c2ccccc2)c(=O)[nH]1 45%
Cc1cc(/C=C2/SC(=S)N(c3ccc([N+](=O)[O-])cc3)C2=O)c(C)n1-c1cccnc1 37.3%
CCOC(=O)C1=Nc2ccccc2C1=[N+]=[N-] 46%
COC(=O)C(Cc1ccccc1)NC(=O)COc1ccc(C(C)(C)C)cc1 (configuration not stated) 34.1%
CC(=O)Nc1ccc(C(=O)CSc2nnc(Cc3ccccc3)o2)cc1 24.2%
COc1ccccc1OCC(=O)N/N=C/C=C/c1ccc([N+](=O)[O-])o1 15.4%

inhibition, active:
COc1ccccc1C(C[N+](=O)[O-])c1c(N)n(C)c(=O)n(C)c1=O (configuration not stated) 99.8%
Cc1cccc(NC(=O)c2ccc(C3SCC(=O)N3CCc3ccccc3)cc2)c1C (configuration not stated) 60.8%
N/C(Cc1ccc(Cl)cc1Cl)=N\OC(=O)c1cccs1 53.2%
CCn1c(N2CCN(C(=O)C34CC5CC(CC(C5)C3)C4)CC2)nc2ccccc21 54.5%
COc1ccc(N2C(=O)C3[C@@H](C2=O)C2(Cl)C(Cl)=C(Cl)C3(Cl)C2(OC)OC)cc1 (some centres not stated) 50.2%
Cc1ccc2nc(N(CCCN(C)C)C(=O)CCc3ccccc3)sc2c1 54.9%
C=CCNC(=S)N/N=C(\C)c1ccccn1 90.2%
CC1CCN(c2nc(CN3CCCCC3)nc3scc(-c4ccccc4)c23)CC1 65.8%
COc1ccc2cc(/C=N/O)c(Cl)nc2c1 55%
CC1(C)COC(/C=C/c2ccc([N+](=O)[O-])cc2)=N1 83.1%
Cc1nc(NC(=O)CCc2ccccc2)ccc1Br 63.3%
Clc1ccc(CO/N=C2\CCCc3nonc32)c(Cl)c1 52.5%
O=C(N/N=C/c1ccc2c(c1)OCO2)c1cccs1 68.9%
Nc1ccccc1-c1nc2ccccc2[nH]1 83%
Cc1ccc(CN2CCN(/N=C/c3ccc(C(F)(F)F)cc3)CC2)c(C)c1 50.5%
O=[N+]([O-])c1cc(S(=O)(=O)N2CCCCCC2)ccc1F 86.2%
COc1ccc2c(c1)O/C(=C\c1sccc1C)C2=O 66.5%
Cc1ccc(C(=O)c2c(NC(=O)c3ccncc3)sc3c2CCCC3)cc1 58.1%
O=C(CCSCc1cccc(Cl)c1)NCCc1ccccc1 64.2%
COC(=O)N/N=C(\C)c1ccc2ccccc2c1OC(F)F 62.3%
CCCNC(=O)c1nnsc1S(=O)(=O)c1ccc(Cl)cc1 91%
Cc1cc(C)cc(OCc2nnc(SCC(=O)OC(C)C)o2)c1 61.5%
Cc1cc(OCCN2CCCC2)cc(C(C)C)c1 53.9%
O=S(=O)(NC1CCCCC1)c1ccc(F)c2ccccc12 57.7%
CC(C)(C)c1ccc(/C=C/C(=O)c2ccc(NC3=NCCCS3)cc2)cc1 53.1%
CCC(C)c1ccc(OCCn2ccnc2)cc1 (configuration not stated) 73.5%
Cc1cc(Nc2ccccc2)nc2cc(O)ccc12 99.1%
O=C(Nc1ccc(Br)c(Cl)c1)C1CC1 51%
O=C1CC(c2cccc(Cl)c2)CC(O)=C1C=Nc1cccc(Cl)c1 (configuration not stated) 53.5%
CC1CC1C(=O)Nc1nc(-c2ccccc2)cs1 (configuration not stated) 68.5%
COc1cc(C=O)ccc1Oc1nnnn1-c1ccccc1 52.9%
COC(=O)Nc1sc2nc(C)cc(C)c2c1-n1cccc1 67.7%
CN(C)CCN(C(=O)/C=C/c1cccs1)c1nc2ccc(F)cc2s1 72%
COC(=O)c1ccc(NC(=O)C(=O)N2CCCC2)cc1 52.5%
N#CC(C#N)=C(Nc1ccc(F)cc1)SCc1cccc(Br)c1 83.2%
CCc1oc2ccccc2c1C(=O)CCN1CCCCC1 66.5%
Cc1cc(N/N=C/c2ccccc2Cl)nc(NCc2ccccc2)n1 52.2%
O=C(c1cc(-c2ccc(O)cc2)on1)N1CCc2ccccc2C1 58.4%
S=C(NCCc1ccccc1)Nc1ccc(Br)cc1 90.7%
Cc1ccc(C(=O)O)cc1N=Cc1cc(Br)cc(Br)c1O 83.5%
Cc1ccc(-c2nc3cnccn3c2Nc2c(C)cccc2C)o1 54.5%
Oc1c(Br)cc(Br)cc1C=Nc1cccnc1 54.1%
COc1cc(OC)nc(-n2ncc(Br)c(Br)c2=O)n1 51.4%
CCOc1ccc(OCCCCn2ccnc2)cc1 54.8%
O=C(Nc1ccc(-c2cn3ccccc3n2)cc1)c1ccco1 84%
Cc1cc(C(C)(C)C)cc(C)c1S(=O)(=O)N1CC(=O)Nc2ccccc21 50.1%

From PubChem BioAssay AID488857 (Sanford-Burnham Center for Chemical Genomics, 2010)
